Assay outcomes: PubChem BioAssay, National Center for Advancing Translational Sciences (NCATS)
Hits are enriched below; roughly 1.1% of the tested compounds scored in any of these assays.
Giardia FBPA inh: Giardia lamblia aldolase inhibition | 290,000 tested, 0.71% active | AID 2451 | purified Giardia FBPA | Potency, µM (doses to about 59.6 µM), for inactives: top-dose activity, negative = inhibition, actives largely listed as inhibitors; further: on the % scale 0 is the no-effect control and ±100 the full control effect; nearly all actives have a fitted effect of over 55% in size
Target sequence (A8B2U2 whole entry, looked up): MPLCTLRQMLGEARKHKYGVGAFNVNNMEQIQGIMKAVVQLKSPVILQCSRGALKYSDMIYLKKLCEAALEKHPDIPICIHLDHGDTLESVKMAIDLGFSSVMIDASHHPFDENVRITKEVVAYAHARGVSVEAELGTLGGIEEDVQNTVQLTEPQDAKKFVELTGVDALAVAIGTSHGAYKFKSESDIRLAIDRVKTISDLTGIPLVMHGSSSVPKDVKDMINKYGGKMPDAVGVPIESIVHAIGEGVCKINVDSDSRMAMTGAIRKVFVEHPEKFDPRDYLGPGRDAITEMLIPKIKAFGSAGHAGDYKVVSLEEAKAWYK
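Giardia FBPA (40 nM reagent) was preincubated 10 min at RT with compound (up to 57.5 uM final), then substrate plus GAPDH/TPI/NAD/arsenate coupling system with diaphorase/resazurin was added; resorufin fluorescence (525/598 nm) was read after 20 min.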
AmpC inh no detg: blocks E. coli AmpC beta-lactamase in detergent-free assay | AmpC nitrocefin hydrolysis, absorbance 480 nm, 0.0001% Triton | 330,000 tested, 0.52% active | Potency, µM (titrated, usually from 57.1 µM), without a hit: at the top dose activity change, negative = inhibition, usual class: inhibitors | P00811;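 further: plate controls were no compound for no effect and no enzyme for full effect; nearly all actives have a fitted effect of over 20% in size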
Target sequence (P00811 whole entry, looked up): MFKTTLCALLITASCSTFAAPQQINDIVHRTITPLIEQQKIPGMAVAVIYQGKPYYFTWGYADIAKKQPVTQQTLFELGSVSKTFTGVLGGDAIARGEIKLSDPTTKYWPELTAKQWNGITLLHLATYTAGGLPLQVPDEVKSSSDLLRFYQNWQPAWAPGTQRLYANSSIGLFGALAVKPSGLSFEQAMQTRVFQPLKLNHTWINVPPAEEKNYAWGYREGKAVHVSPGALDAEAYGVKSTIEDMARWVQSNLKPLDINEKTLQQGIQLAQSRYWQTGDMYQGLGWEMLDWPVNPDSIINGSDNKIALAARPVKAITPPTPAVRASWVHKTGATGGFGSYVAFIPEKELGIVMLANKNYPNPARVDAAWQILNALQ
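20 mM phosphate pH 7.0 + 0.01% (detergent screen) or 0.0001% Triton X-100; 5.3 nM AmpC reagent; cpd preinc 15 min RT; nitrocefin (800 uM stock) to start; A480 q20 s × 4 min; Activity was normalised to no-enzyme and no-compound control wells.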
AmpC inh detg: inhibitors of E. coli AmpC beta-lactamase with detergent; AmpC hydrolysis of nitrocefin, absorbance 480 nm, 0.01% Triton; Potency, µM (titrated, usually from 114 µM), for the others: at the highest dose activity change, negative = inhibition, usual class: inhibitors; 370,000 tested, 0.041% active;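 further: 0% = no-compound wells and -100% = no-enzyme wells; nearly all actives have a fitted effect of over 25% in size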
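20 mM phosphate pH 7.0 + 0.01% (detergent screen) or 0.0001% Triton X-100; 5.3 nM AmpC reagent; cpd preinc 15 min RT; nitrocefin (800 uM stock) to start; A480 q20 s × 4 min; Activity was normalised to no-enzyme and no-compound control wells.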
SARS PLP yeast: blocks SARS-CoV papain-like protease in a yeast assay | Potency, µM (series often up to 32.9 µM), without a hit: at the highest dose activity, positive = growth rescue, actives largely listed as activators | AID 485353 | S. cerevisiae expressing SARS-CoV PLpro, growth rescue | 330,000 tested, 0.19% active; calls by dose curve; further: 0% is about no effect; nearly all actives have a fitted effect of over 55% in size
Active calls of the source: *; ? = inconclusive; / = no result shown; ! = not active in a repeat; [ ] = remark or other dose. Unless noted, the call rests on the fitted dose curve; in most records, active means well fitted curve in the direction sought with a large enough effect; inconclusive means small, poorly fitted or top-dose-only effect, or another doubt; inactive means no such curve, though single readings can be large; an effect the other way counts as inactive or inconclusive. Potency means the concentration at half of the fitted maximal effect.

SMILES	Giardia FBPA inh	AmpC inh no detg	AmpC inh detg	SARS PLP yeast
Cc1csc(NC(=O)C(Cc2ccccc2)n2cccc2)n1 (configuration not stated)	0.3%	-15.6%	-6.4%	-15.0%
C[C@H](N)C(=O)NCC(=O)N[C@H]1CSSC[C@@H](C(=O)O)NC(=O)[C@H](CO)NC(=O)[C@H]([C@@H](C)O)NC(=O)[C@H](Cc2ccccc2)NC(=O)[C@H]([C@@H](C)O)NC(=O)[C@H](CCCCN)NC(=O)[C@@H](Cc2c[nH]c3ccccc23)NC(=O)[C@H](Cc2ccccc2)NC(=O)[C@H](Cc2ccccc2)NC(=O)[C@H](CC(N)=O)NC(=O)[C@H](CCCCN)NC1=O	0.6%	/	/	/
CC12CCC(C(=O)N(CSC(=S)N/N=C\c3ccccc3O)C1=O)C2(C)C (configuration not stated)	22.9%	-23.6%	-3.5%	8.5%
COc1ccc(OC)c(CNC(=O)Nc2cn(CC(C)C)c(=O)c3ccccc23)c1	/	/	20.7%	/
Cc1ccc(C)c(Cn2c(C3CC(=O)N(c4ccccc4C)C3)nc3ccccc32)c1 (configuration not stated)	/	/	-5.5%	/
O=C(c1cc(-c2ccc(F)cc2)nc2ccccc12)N1CCC1	/	4.7%	/	-5.3%
Oc1ccc(/C=N/N2CCCCC2)c(O)c1O	2.82µM*	-16.3%	-3.5%	0.9%
CC1(C)S[C@@H]2[C@H](NC(=O)[C@H](N)c3ccccc3)C(=O)N2[C@H]1C(=O)O	?	12.6µM*!	44.7µM*	-14.5%
CCOC(=O)NCc1ccc2[nH]c(C)cc2c1	-12.4%	-20.8%	?	-7.3%
C[C@H](N)C(=O)OCc1ccc([N+](=O)[O-])cc1	1.1%	-7.4%	-20.3%	-1.0%
CC#C[C@]1(O)CC[C@H]2C3CCC4=CC(=O)CCC4=C3[C@@H](c3ccc(N(C)C)cc3)C[C@@]21C (some centres not stated)	-7.4%	/	/	/
CCN(CC)CCNC(=O)c1ccc(N2CCCCC2)c(NS(=O)(=O)c2ccc(C)cc2)c1	-16.2%	155.0%	-2.3%	0.9%
Cc1cccc(-c2nn(C(=S)Nc3ccccc3)cc2-c2ccnc3ccccc23)n1	-28.3%	/	/	/
Cc1ccc(S(=O)(=O)C2(C(=O)Nc3cccc(F)c3)CC2)cc1	1.1%	2.82µM*	?	1.2%
NS(=O)(=O)c1ccc(NC(=O)N2c3ccccc3Sc3ccccc32)cc1	14.0%	35.5µM*	-10.8%	-13.8%
COc1ccc(OC)c(NC(=O)Nc2ccc3c(c2)CCC3)c1	-6.0%	8.91µM*	-5.9%	-12.1%
COC(=O)c1c(C)[nH]c(O)c1C=Nc1ccc(C#N)cc1	15.8µM*	-22.7%	2.3%	-0.7%
COc1ccccc1/C=C/C=N/NC(=O)c1ccc2nc[nH]c2c1	-29.1%	20µM*	-14.7%	7.1%
O=C(O)c1cc(-c2ccc(-c3ccc(F)cc3)o2)nc2ccccc12	20µM*	-19.8%	-8.0%	-2.2%
Cc1ccc(/C=N/NC(=O)CSc2nc3ccccc3n2C)s1	3.97µM*	-42.7%	?	0.6%
Brc1ccc(C2=CC(c3cccs3)n3ncnc3N2)cc1 (configuration not stated)	-10.4%	10µM*	-7.2%	-19.1%
Cc1ccc(-n2c(=O)[nH]cc(C(=O)N3CCc4ccccc43)c2=O)cc1C	-3.8%	10µM*	?	2.5%
COc1ccccc1Cc1nc2ccccc2nc1SCC(=O)N1CCC(C)CC1	/	/	19.3%	/
CCCCC/C=C\C\C=C/C=C/C=C/[C@@H](SCC(NC(=O)CCC(N)C(=O)O)C(=O)NCC(=O)O)[C@@H](O)CCCC(=O)O (some centres not stated)	-2.1%	/	/	/
CN1CCN(C(=O)c2sc(=S)n(-c3ccccc3)c2N)CC1	5.61µM*	-39.4%	?	4.3%
SMILES	Giardia FBPA inh	AmpC inh no detg	AmpC inh detg	SARS PLP yeast
CCCCCCC#Cc1cncc(C(=O)NNC(=O)Nc2cc(Cl)cc(Cl)c2)c1	8.1%	15.8µM*	5.0%	0.8%
Cc1ccc(C(=O)NNC(=O)c2ccccc2O)cc1S(=O)(=O)N1CCCCC1	/	8.91µM*	?	2.7%
Cn1cccc1/C=N/NC(=O)Cc1ccccc1	1.7%	-17.9%	-6.8%	1.6%
Cc1cccc(NC(=S)N/N=C2/CCCCc3ccccc32)c1	1.8%	31.6µM*	-2.7%	-47.2%
CCOc1cc(CNc2ccc(N(C)C)cc2)cc(Br)c1OCC(=O)NC(C)(C)C	5µM*	?	2.7%	-22.0%
CCOC(=O)CN(Cc1cc(OC)cc(N(C)C)c1OC)C(=O)C1CC(CO[Si](C)(C)C(C)(C)C)=CN1C(=O)OC(C)(C)C (configuration not stated)	-12.3%	/	/	/
O=C(NC(NC(=S)Nc1ccc(F)c([N+](=O)[O-])c1)C(Cl)(Cl)Cl)C(c1ccccc1)c1ccccc1 (configuration not stated)	-6.9%	/	/	/
CCN(c1ncnc2c1cnn2-c1cc(Cl)ccc1C)C1CCCCC1	/	/	6.4%	/
Cc1ccc(C(=O)OCC(=O)c2c[nH]c3ccccc23)cc1S(=O)(=O)N1CCCCC1	-2.3%	15.8µM*	-13.1%	-7.2%
CCOC(=O)C(C)Oc1cccc2c(=O)n(CC(=O)Nc3cccc(OC)c3)ccc12 (configuration not stated)	7.5%	7.08µM*	?	4.1%
COc1cccc(C(C[N+](=O)[O-])c2c(C)[nH]n(-c3ccccc3)c2=O)c1 (configuration not stated)	12.6µM*	-41.5%	-11.9%	-72.3%
COc1ccc2c(c1)c1c(c(=O)n(-c3ccc(F)c(Cl)c3)c(=O)n1Cc1ccccc1C)n2C	/	/	-2.0%	/
CCc1nnc(SCc2ccc(F)cc2Cl)c2cc3sc(C)cc3n12	/	/	21.1%	/
Oc1ccc(/C=N/N2CCOCC2)c(O)c1O	5.61µM*	-26.6%	-8.2%	1.9%
C#Cc1ccc2c(c1)C(=O)N(C)Cc1c(C(=O)OCCCOC(=O)c3ncn4c3CN(C)C(=O)c3cc(C#C)ccc3-4)ncn1-2	2.5%	/	/	/
CC1(C)S[C@@H]2[C@H](NC(=O)[C@H](N)c3ccc(O)cc3)C(=O)N2[C@H]1C(=O)O	-13.7%	-22.6%	35.5µM*	0.5%
Cc1nc2nc(SCC(=O)c3cccc([N+](=O)[O-])c3)[nH]c2cc1Br	-18.1%	-42.2%	3.0%	2.6%
CCN(C(=O)CN1C(=O)COc2ccc(S(=O)(=O)N3CCOCC3)cc21)c1cccc(C)c1	/	/	13.7%	/
O=C(/C=C/c1ccc([N+](=O)[O-])cc1)c1ccco1	-6.6%	-12.8%	-10.3%	1.1%
Cc1cccc(Oc2ncnc3onc(C)c23)c1	0.2%	0.794µM*	-0.5%	4.0%
CCN(CC)CCNc1cc(C)nc2c1C(=O)C(=O)C=C2N1CCCCC1	1.99µM*	2.4%	-0.2%	-0.3%
